M1 ag parental: counter-screen for M1 agonists: effect in parental CHO-K1 cells; Fluo-8 calcium fluorescence; scaled to maximal ATP response, vehicle zero; activation, % at 3 µM; actives 0.48% (n = 360,000); AID 602248; in the data active = activation above about 15%;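 also: untransfected CHO-K1 host cells lacking M1 receptor as counterscreen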
CHRM1 antagonist: antagonists of human M1 muscarinic receptor. P11229. CHO-K1 hM1, Fluo-8 calcium fluorescence, ACh EC80 antagonist. inhibition, % at 3 µM. actives 1.3% (n = 360,000). AID 588852;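 active = percent inhibition above its own plate's cutoff, namely the mean of that plate's compound wells plus 3 SD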;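 also: peak over basal fluorescence ratio during 140 s after agonist addition; 0% = ACh EC80 plus DMSO and 100% = DMSO alone without agonist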
Target sequence (P11229 whole entry, looked up): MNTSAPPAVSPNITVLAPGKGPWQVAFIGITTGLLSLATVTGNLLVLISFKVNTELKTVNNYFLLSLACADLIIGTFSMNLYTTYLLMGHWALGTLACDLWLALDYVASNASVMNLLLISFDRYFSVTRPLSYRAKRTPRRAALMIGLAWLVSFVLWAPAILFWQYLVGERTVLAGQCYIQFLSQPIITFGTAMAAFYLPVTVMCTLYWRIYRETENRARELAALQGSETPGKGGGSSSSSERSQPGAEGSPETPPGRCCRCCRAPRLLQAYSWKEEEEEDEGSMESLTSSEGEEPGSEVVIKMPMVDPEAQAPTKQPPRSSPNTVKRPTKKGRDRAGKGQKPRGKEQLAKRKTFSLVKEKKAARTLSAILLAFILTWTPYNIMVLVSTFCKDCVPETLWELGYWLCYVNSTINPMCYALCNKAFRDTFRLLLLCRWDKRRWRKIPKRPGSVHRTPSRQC
M1 PAM parental: counter-screen for M1 PAMs: effect in parental CHO-K1 cells; ATP EC20, Fluo-8 calcium fluorescence; 0% at ATP EC20, 100% at ATP max; activation, % at 3 µM; actives 0.02% (n = 360,000);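 active = activation above the run cutoff, the mean activation of all test compounds plus 3 SD, cut at about 40% in these data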;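 also: peak over basal fluorescence ratio in a 140 s read after ATP addition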
CHRM1 PAM: human CHRM1 positive allosteric modulation; P11229; CHO-K1 hM1, Fluo-8 calcium fluorescence, ACh EC20; 0% = ACh EC20, 100% = maximal ACh; actives 0.088% (n = 360,000); activation, % at 3 µM; AID 588819; in the data active = activation above about 19%, passing the limit was not always enough
CHRM1 agonist: activates human CHRM1 receptor. CHO-K1 hM1, Fluo-8 calcium fluorescence, agonist mode; 0% DMSO, 100% acetylcholine EC100. activation, % at 3 µM. AID 588814. actives 0.33% (n = 360,000). P11229;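 active = activation above the run's mean compound activation plus 3 SD, cut at about 16% in these data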;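 also: peak over basal fluorescence ratio within a 140 s kinetic read after compound addition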
CHO-K1 Ca antag: nonselective inhibitor or artifact in parental CHO-K1 cells; ATP-induced calcium, Fluo-8 fluorescence; inhibition, % at 3 µM; actives 0.6% (n = 360,000); AID 602250;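 active = inhibition above a per-plate cutoff, the plate's mean sample inhibition plus 3 SD, cut at about 24% in these data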;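 also: 0% = DMSO plus EC80 ATP and 100% = DMSO alone without ATP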
Starred values were filed as active, the others as inactive. Most compounds without a hit are left out; they make up all but 2.3% or so of the library.

SMILES	M1 ag parental	CHRM1 antagonist	M1 PAM parental	CHRM1 PAM	CHRM1 agonist	CHO-K1 Ca antag
CCN1CCC2(CC1)N=C(c1ccc(F)cc1)C(=S)N2C(=O)c1ccc(C(C)(C)C)cc1	1	101*	-7	-28	-15	8
CCOc1ccc(NC(=O)CCN2CCN(S(=O)(=O)c3cc(Cl)ccc3OC)CC2)cc1	4	-10	41*	-3	2	-20
C=CC[C@H](CC(=O)OC(C)(C)C)C(=O)OC[C@H]1CCCN1C(=O)[C@@H](CC=C)CC(=O)N(CCO)Cc1ccccc1	0	1	-14	2	-3	-11
COc1ccc(NC(=O)CN(C)C(=O)c2ccc(NS(=O)(=O)c3cccc([N+](=O)[O-])c3)cc2)cc1	0	-15	-29	8	-4	33*
Cc1ccccc1Nc1nnc(SCc2cc([N+](=O)[O-])cc3c2OCOC3)s1	3	41*	7	-22	-8	3
O=c1[nH]ccc2c(O)cccc12	0	-22	7	-10	27*	2
Cn1c(CCN2CCN(c3ccc(F)cc3)CC2)nc2cc(NC(=O)c3ccco3)ccc21	0	27*	-4	-21	-7	16
O=C1Nc2ccc(Br)cc2/C1=C/C(=O)c1ccc2c(c1)OCO2	2	15	-1	8	10	12
O=C(Nc1ccc(N2CCCC2)cc1)c1cc(Cl)ccc1Cl	0	36*	1	-26	-9	-3
Cc1ccccc1[C@@H](NC(=O)OC(C)(C)C)C(=O)OC(C)(C)C	-1	-7	9	10	-5	-16
COc1ccc2cc(S(=O)(=O)N3CCCCCC3)ccc2c1	0	14	-11	-17	-14	6
CN1C[C@@H]2C(c3ccc(Cl)nc3)C3(c4cccnc4)CC2(C3)[C@H]1c1ccccc1 (some centres undefined)	1	54*	1	-37	-14	-15
CCN(C(=O)COC(=O)CNC(=O)C1CCCCC1)c1ccccc1	2	1	8	4	0	-3
N#Cc1ccccc1S(=O)(=O)N1CCN(c2nc(-c3cccnc3)nc3ccccc23)CC1	7	50*	-4	-19	-2	11
COc1ccc(CN2CC[C@H]3C=CC[C@@H](C(=O)Nc4ccc(Cl)c(C(F)(F)F)c4)[C@H]3C2=O)cc1OC	0	-9	18	6	-12	-28
CCN(c1ccccc1)S(=O)(=O)c1cccc(C(=O)NCC(c2cccs2)N(C)C)c1 (centres undefined)	3	52*	20	-24	-5	-14
CN(Cc1ccccc1)C(=S)Nc1ccc(OC(F)F)cc1	0	-3	8	-2	-11	8
Cc1ccc(C)c(C(=O)CN2C(=O)NC3(CCCCCC3)C2=O)c1	3	-6	11	2	-7	-11
COC(=O)c1ccc(/C=C/C(=O)OCC(=O)Nc2sccc2C(N)=O)cc1	16*	47*	-17	-25	5	10
CCC(=O)Nc1cc2c(cc1Cl)-c1ccccc1C2	2	-7	-4	0	1	-10
CCOC(=O)c1ccc(NC(=S)NC2CCCC2)cc1	6	7	-12	-4	-7	17
Cn1c2ccccc2c(=O)c2c(=O)n(C3CCCCC3)c(-c3ccco3)nc21	24*	1	25	0	19*	-3
Cc1cc(=O)oc2c(CN3CCCC3)c(O)c(Cl)cc12	0	-6	1	6	-4	-5
O=C(Nc1cccc(/C=C/c2ccccn2)c1)c1ccc(-n2cncn2)cc1	6	31*	1	-15	3	0
Cc1ccc(C(=O)N(CC(C)C)c2nc3ccccc3s2)o1	1	-7	11	1	-3	-17
SMILES	M1 ag parental	CHRM1 antagonist	M1 PAM parental	CHRM1 PAM	CHRM1 agonist	CHO-K1 Ca antag
O=C(NCc1ccncc1)c1cccc(Cn2cc(Br)cn2)c1	2	97*	19	-20	-5	-9
CCn1c(SCC(=O)Nc2cccc(C)c2)nc2nc3c(cc2c1=O)COC(C)(C)C3	16*	6	-14	-5	-5	13
O=S(=O)(c1ccc(Cl)c(Cl)c1)c1snnc1-c1ccccc1	1	75*	6	-21	-4	-12
CCc1cc2c(COC(=O)c3cccc(S(C)(=O)=O)c3)cc(=O)oc2cc1O	10	9	10	-6	-6	-2
COc1ccc(C(=O)Nc2ccc3ccccc3c2)cc1	1	-6	16	9	-4	-5
C=C(C)CN=CC1(C)CCC(C)=CO1 (centres undefined)	1	-20	26	12	-4	-15
COc1ccc(CN2CCN(S(=O)(=O)c3ccc(NC(C)=O)cc3)CC2)cc1OC	4	-2	7	-1	-1	-21
O=C(O)/C=C/C(=O)N1CCN(S(=O)(=O)c2cc(C(F)(F)F)ccc2Cl)CC1	-1	5	-7	4	-1	4
COc1ccc(CN2C(=O)C(CC(=O)NC3CCCC3)CC(C(=O)N3CCOCC3)=C2C)cc1 (centres undefined)	0	10	-5	-2	-6	24*
N#C/C(=C\C=C\c1ccccc1)C(=O)NCc1ccco1	5	4	13	3	3	-2
CCc1ccc(N2CC(C(=O)Nc3ccc4c(c3)OCO4)CC2=O)cc1 (centres undefined)	0	4	6	3	-4	5
CCn1cc(/C=C(\NC(=O)c2ccc(OC)c(OC)c2)C(=O)NCCCN2CCOCC2)c2ccccc21	0	-12	-13	23	3	1
OC(c1ccc(Cl)c(Cl)c1)c1ncc(-c2ccccc2C(F)(F)F)[nH]1 (centres undefined)	3	6	10	-5	-1	-7
O=C(CN1CCCCC1)Nc1nnc(-c2ccc([N+](=O)[O-])cc2)s1	0	13	-6	-7	-3	29*
CCN1CCCC1CNC(=O)c1ccc(Sc2ccccc2Cl)c([N+](=O)[O-])c1 (centres undefined)	1	99*	-10	-26	-8	0
Cc1ccccc1-n1nnnc1SC(C)C(=O)Nc1ccc(N2CCN(C)CC2)cc1 (centres undefined)	0	51*	5	-21	-5	-8
Cc1nnc(N2CCCC(C(=O)NCc3cccc(F)c3)C2)c2nn(-c3ccccc3)c(C)c12 (centres undefined)	-2	30	-9	-16	-6	0
Cn1c(=O)c2c(-c3ccccc3)n(CCCN3CCOCC3)cc2n(C)c1=O	0	7	-5	0	-3	29*
N#Cc1ccc(CN2CCN(C(=O)CCNS(=O)(=O)c3ccc(F)c(Cl)c3)CC2)cc1	3	-1	-5	-3	-1	-13
Cc1ccc(C)c(Cn2nnc(C(=O)Nc3ccc4c(c3)OCCO4)c2N)c1	14	8	-25	5	28*	19
CC1CN(CCCCOc2cccc(Oc3ccccc3)c2)CC(C)O1 (centres undefined)	1	29*	8	-24	-7	-16
